The values below come from PubChem BioAssay (Tox21).

The source made the active and inactive calls. Calls come from the whole dose curve.
% is set by controls: 0 for no effect and ±100 for the full control effect; potency is the fitted concentration of half-maximal effect.

Acetylcholinesterase (Homo sapiens), sequence (P22303 whole entry, looked up): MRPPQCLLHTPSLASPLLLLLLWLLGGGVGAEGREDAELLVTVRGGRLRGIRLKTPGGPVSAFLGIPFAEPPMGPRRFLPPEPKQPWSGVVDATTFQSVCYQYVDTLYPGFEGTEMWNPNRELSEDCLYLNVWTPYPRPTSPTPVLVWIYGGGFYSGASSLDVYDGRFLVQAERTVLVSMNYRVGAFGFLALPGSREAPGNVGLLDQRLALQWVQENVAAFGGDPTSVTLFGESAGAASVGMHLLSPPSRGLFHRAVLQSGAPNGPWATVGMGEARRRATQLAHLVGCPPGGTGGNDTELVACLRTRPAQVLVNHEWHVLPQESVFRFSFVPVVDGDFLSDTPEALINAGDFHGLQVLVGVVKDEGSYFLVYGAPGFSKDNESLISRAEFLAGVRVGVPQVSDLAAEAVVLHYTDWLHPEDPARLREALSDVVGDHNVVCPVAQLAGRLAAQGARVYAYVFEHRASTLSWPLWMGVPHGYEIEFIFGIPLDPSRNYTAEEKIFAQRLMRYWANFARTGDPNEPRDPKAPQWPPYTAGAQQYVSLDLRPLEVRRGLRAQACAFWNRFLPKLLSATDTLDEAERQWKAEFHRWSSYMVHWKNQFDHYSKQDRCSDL

The experiment deals with Acetylcholinesterase (Homo sapiens) (UniProt P22303). Description: Acetylcholinesterase (AChE) small molecule antagonists: enzyme-based qHTS assay (AID 1347397). Note: nearly all actives have a fitted effect of over 55% in size. The conditions noted are these: Potency: AChE enzyme activity inhibition; outcome: AChE enzyme activity inhibition; series mostly up to 115 µM; activity change, negative = inhibition: at the top concentration. From the text:
National Center for Advancing Translational Sciences [NCATS]
Division of Preclinical Innovation [DPI]
U.S. Environmental Protection Agency [EPA]
National Institutes of Environmental Health Sciences [NIEHS]
National Toxicology Program [NTP]
U.S. Food and Drug Administration [FDA]
Acetylcholinesterase (AChE) is the primary cholinesterase in the body that hydrolyzes a key neurotransmitter, acetylcholine. Inhibition of AChE activity can lead to neurotoxicity. The known inhibitors include organophosphorous pesticides (OP), chemical warfare agents, drugs, and various phytochemicals.
An enzyme-based assay with the recombinant human AChE and Amplite Colormetric acetylcholinesterase assay kit (AAT Bioquest, Sunnyvale, CA) was used to evaluate the chemicals in the Tox21 10K library that inhibit AChE activity. The assay uses 5, 5-dithiobis-(2-nitrobenzoic acid) (DTNB) to quantify the thiocholine produced from the hydrolysis of acetylthiocholine by AChE.
Tox21 Assay Protocol Summary:
For the enzyme-based AChE assay, recombinant human AChE (50 mU/mL) in 4 uL/well was dispensed into black, clear-bottom 1536-well plates using a Multidrop Combi dispenser (Thermo Scientific, MA). Then, 23 nL of compound or DMSO (vehicle control) was transferred into the assay plates by a Pintool Station (Wako Automation, CA). The plates were incubated for 30 min at room temperature, followed by the addition of 4 uL of colorimetric detection cocktail solution (DTNB, acetylthiocholine) into each well using a Flying Reagent Dispenser (Beckman Coulter, CA) and then 10 min incubation at room temperature.
As to `O=[N+]([O-])c1ccc(Nc2ccc(Nc3ccccc3)c(S(=O)(=O)O)c2)c([N+](=O)[O-])c1`, the “activity change, negative = inhibition” value was 11.1% (inactive).

For `CCCCCCOC(=O)CCCCC`, the “activity change, negative = inhibition” value was 0.893% (inactive).

With `CCCCCCCCOCCCN`, the “activity change, negative = inhibition” value was -0.258% (inactive).

For `CCc1cccc(C)c1`, the “activity change, negative = inhibition” value is 0.196% (inactive).

On to `CC(=O)O[C@@H]1CC2CCC1(C)C2(C)C` (stereo not given in full), for which the “activity change, negative = inhibition” value was 2.66% (inactive).

On to `OC(C#CCN1CCCC1)(c1ccccc1)c1ccccc1`, for which the “activity change, negative = inhibition” value was 0.248% [at 53 µM] (inactive).

Regarding `CN1CC(=O)N2[C@H](c3ccc4c(c3)OCO4)c3[nH]c4ccccc4c3C[C@@H]2C1=O`, the “activity change, negative = inhibition” value was -3.22% [at 53 µM] (inactive).

With `C[Si]1(C)O[Si](C)(C)O[Si](C)(C)O1`, the “activity change, negative = inhibition” value was -0.412% (inactive).

On to `C=CCOC(=O)COCCC(C)C`, for which the “activity change, negative = inhibition” value is -0.545% (inactive).

On to `CCC(CO)(CO)[N+](=O)[O-]`, for which the “activity change, negative = inhibition” value was 0.71% (inactive).

Turning to `Cc1oc2c(NC(=O)c3c(Cl)cccc3Cl)cccc2c1C(C)(C)O`, the “activity change, negative = inhibition” value is -2.34% (inactive).

Regarding `O=C(c1ccccc1)C1CCCCC1`, the “activity change, negative = inhibition” value was -0.705% (inactive).

For `CC(=O)S[C@H](C(=O)N[C@H]1Cc2ccccc2[C@H]2CCC[C@@H](C(=O)O)N2C1=O)C(C)C`, the “activity change, negative = inhibition” value is 0.133% (inactive).

`CCCCCCOc1ccccc1C(N)=O`: the “activity change, negative = inhibition” value was -0.265% [at 53 µM] (inactive).

As to `O=C(Nc1cccc2c(=O)cc(-c3nn[nH]n3)oc12)c1ccc(OCCCCc2ccccc2)cc1`, the Potency is 27.5 µM (active).

As to `COC(=O)CC(C)=O`, the “activity change, negative = inhibition” value was -0.275% (inactive).

In the case of `CC1C2CC(CC2C2CCCC(O)C2)C1(C)C` (stereo not given), the “activity change, negative = inhibition” value was -4.27% (inactive).

As for `ON(Cc1ccccc1)Cc1ccccc1`, the “activity change, negative = inhibition” value is 2.47% (inactive).

As for `O=C(OOC(=O)c1ccccc1)c1ccccc1`, the “activity change, negative = inhibition” value was 0.593% [at 53 µM] (inactive).

On to `NC(=O)c1ccncc1`, for which the “activity change, negative = inhibition” value was 0.562% (inactive).

As for `CC(C)=CCOc1ccc(/C=C/C(=O)c2ccc(OCC=C(C)C)cc2OCC(=O)O)cc1`, the “activity change, negative = inhibition” value was 3.14% [at 53 µM] (inactive).

For `Nc1ccc(Oc2ccc(N)c(N)c2)cc1`, the “activity change, negative = inhibition” value is -2.92% (inactive).

As to `CCN1CCCC1CNC(=O)c1cc(S(=O)(=O)CC)c(N)cc1OC` (stereo not given), the Potency is 15.5 µM (active).

Take `CCOc1ccccc1N`: the “activity change, negative = inhibition” value is -0.534% (inactive).

As to `CCOC(=O)C(Br)c1ccccc1` (stereo not given), the “activity change, negative = inhibition” value was -15.6% (inactive).

For `O=c1c2ccccc2nnn1CCl`, the “activity change, negative = inhibition” value was 0.526% (inactive).

Regarding `COc1ccc2cc(C=O)ccc2c1`, the “activity change, negative = inhibition” value is -0.523% [at 53 µM] (inactive).

`C=C(C)C(=O)OCCOCCOC(=O)C(=C)C`: the “activity change, negative = inhibition” value was 0.165% (inactive).

On to `O=S(=O)(O)c1ccccc1O`, for which the “activity change, negative = inhibition” value is -0.962% (inactive).

For `CCOCCOC(=O)/C=C/c1ccc(OC)cc1`, the “activity change, negative = inhibition” value was 0.54% [at 53 µM] (inactive).

For `COc1c(C)c2c(c(O)c1C/C=C(\C)CCC(=O)O)C(=O)OC2`, the “activity change, negative = inhibition” value is 0.615% [at 53 µM] (inactive).

For `S=P(N1CC1)(N1CC1)N1CC1`, the Potency is 59.4 µM (active).

For `CCCOc1sc(C(=O)N2CCC(c3cc(CN)ccc3F)CC2)c(C)c1Br`, the Potency was 73 µM (active).

Regarding `O=C(O)COc1ccc2ccccc2c1`, the “activity change, negative = inhibition” value was -2.84% (inactive).

`CCOC(=O)Nc1ccc(NCc2ccc(F)cc2)nc1N`: the “activity change, negative = inhibition” value is 2.3% [at 53 µM] (inactive).

For the compound `CCN(CC)c1ccc2c(c1)Oc1cc(N(CC)CC)ccc1C21OC(=O)c2ccccc21`, the “activity change, negative = inhibition” value was -1.36% [at 53 µM] (inactive).

Consider `N#CCCOCCC#N`, for which the “activity change, negative = inhibition” value was 0.546% (inactive).

`C[C@H](CCC(=O)O)[C@H]1CC[C@H]2[C@@H]3C(=O)C[C@@H]4CC(=O)CC[C@]4(C)[C@H]3CC(=O)[C@]12C`: the “activity change, negative = inhibition” value was 1.25% [at 53 µM] (inactive).

For `O=C1c2ccccc2C(=O)c2cc(Cl)ccc21`, the activity change, negative = inhibition is -1.23% [at 10.5 µM] (inactive).

As to `C1=CCC(c2ccccc2)CC1` (stereo not given), the “activity change, negative = inhibition” value was 0.14% (inactive).
